Results on nine compounds are retold here after ChEMBL document CHEMBL4513135, “CO-ADD screening of IQOG CSIS (Spain) compounds”.

For one experiment, the system named is Klebsiella pneumoniae. Conditions: Concentration 32 ug.mL-1; ASSAY_TEST Inhibition of Bacterial Growth; detection method Absorption (OD600); MEDIA CAMHB; plate type 384well; NBS; CORNING #3640; time 18 hr.
The subject of a further experiment is Candida albicans. Conditions: 32 ug/mL.
The subject of the next experiment is Cryptococcus neoformans. Conditions: Concentration 32 ug.mL-1; ASSAY_TEST Inhibition of Fungal Growth; detection method Resazurin; Absorption (OD600-OD570); plate type 384well; NBS; CORNING #3640.

The structures appear in SMILES notation. Results with a measured potency or affinity are listed apart.

As for `Cl.ClCCCCN1CCCCC1`, the results for the Inhibition with Klebsiella pneumoniae, in the experiment with Candida albicans and with Cryptococcus neoformans were -0.73%, -0.33% and -8.6%, respectively.

Turning to `COc1ccccc1C1C(C#N)=C(N)Oc2c1ccc1ccccc21` (configuration not stated), the results for the Inhibition in the experiment with Klebsiella pneumoniae, in the experiment with Candida albicans and in the experiment with Cryptococcus neoformans were 8.71%, 1.78% and -34.5%, respectively.

As for `CC1=NC(=Cc2ccccc2)C(=O)S1`, the figures for the Inhibition in the experiment on Klebsiella pneumoniae, with Candida albicans and in the experiment with Cryptococcus neoformans were 11%, 0.37% and -6.24%, respectively.

Consider `CC(=O)NCCc1ccccc1`, for which the values for the Inhibition with Klebsiella pneumoniae, with Candida albicans and with Cryptococcus neoformans were 14.22%, 1.13% and -3.47%, respectively.

Consider `COc1ccc(C2C(C#N)=C(N)Oc3ccc4ccccc4c32)cc1` (configuration not stated), for which the Inhibition in the experiment with Klebsiella pneumoniae was 8.69%; in the experiment with Candida albicans, 1.62%; with Cryptococcus neoformans, -30.57%.

As for `C#CCN(Cc1ccccc1)c1nc(N)c(C#N)c(-c2ccccc2)c1C#N`, the Inhibition with Klebsiella pneumoniae was -5.74%; in the experiment on Candida albicans, 2.73%; in the experiment with Cryptococcus neoformans, -25.11%.

Turning to `C#CCNc1nc(Cl)c(C#N)c(-c2ccccc2)c1C#N`, the Inhibition in the experiment on Klebsiella pneumoniae is -23.73%; in the experiment with Candida albicans, 1.27%; with Cryptococcus neoformans, -7.07%.

Consider `Cc1ccc2nc(Cl)c(/C=N/NCc3ccccc3)cc2c1`, for which the Inhibition with Klebsiella pneumoniae was 7.66%; with Candida albicans it was 14.7%; in the experiment with Cryptococcus neoformans, -3.59%.

Consider `Cc1nc2c3c(C)nn(-c4ccccc4)c3ncn2n1`, for which the Inhibition with Klebsiella pneumoniae is 13.92%; with Candida albicans, -0.04%; in the experiment on Cryptococcus neoformans, -2.13%.
